The results in this text go back to PubChem BioAssay (NCI).

SMILES strings stand for the structures. This is part of a sample that, as a whole, favours compounds with a hit. Of some 83,000 tested, about 20% had one in any assay.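 Activity criterion: percent growth below 10, measured after cells in 96-well plates were exposed to a single compound concentration for 48 hours.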 Values without a mark were called inactive. Calls of active or inactive are those of the source.

Some test systems named below: SK-MEL-2 melanoma; EKVX NSCLC; SN12C renal; UO-31 renal; TK-10 renal; ACHN renal; CAKI-1 renal; HL-60(TB) leukemia; CCRF-CEM leukemia; MOLT-4 leukemia; SR leukemia; RPMI-8226 leukemia; OVCAR-8 ovarian; OVCAR-5 ovarian; OVCAR-4 ovarian; SK-OV-3 ovarian; IGROV1 ovarian; OVCAR-3 ovarian; HS 578T breast.
Common to all, as to experiment: NCI-60 one-dose screen, 48 h (100 = growth as untreated, 0 = no growth, -100 = all killed)
Common to all, as to settings: 10 µM unless noted

`CN(C)C1C(=O)C(C(N)=O)=C(O)C2(O)C(=O)C3=C(O)c4c(O)cccc4C(C)(O)C3CC12.[Cl][Sb]([Cl])[Cl]` (centres undefined): the growth was -7.83% (active) with SK-MEL-2 melanoma; 41% with EKVX NSCLC; 41.8% with SN12C renal; 54.7% in the experiment on UO-31 renal; 42.4% in the experiment with TK-10 renal; 59% in the experiment with ACHN renal. Also, the growth is 12.3% in the experiment on CAKI-1 renal; 31.4% in the experiment on HL-60(TB) leukemia; 17% in the experiment with CCRF-CEM leukemia; 36.9% in the experiment on MOLT-4 leukemia; 19.2% in the experiment with SR leukemia; 15.4% in the experiment with RPMI-8226 leukemia. Besides, the growth in the experiment with OVCAR-8 ovarian is 21.3%; in the experiment with OVCAR-5 ovarian it was 143%; with OVCAR-4 ovarian it was 44.2%; in the experiment with SK-OV-3 ovarian, 76.9%; with IGROV1 ovarian, 45.1%; in the experiment with OVCAR-3 ovarian it was 38%. For the same compound, in the experiment on HS 578T breast, the growth was 31.7%.

Consider `COC(=O)[C@@H](C[C@H](Cc1ccccc1)NC(=O)c1csc([C@@H](C[C@H](C(C)C)N(C)C(=O)[C@@H](NC(=O)[C@H]2CCCCN2C)C(C)C)OC(C)=O)n1)NC(=O)OCc1ccccc1`, for which the growth was -10.4% [9.5 µM] (active) in the experiment with SK-MEL-2 melanoma; 51.5% [9.5 µM] in the experiment with EKVX NSCLC; 15% [9.5 µM] with SN12C renal; 27.3% [9.5 µM] with UO-31 renal; 45.2% [9.5 µM] in the experiment on TK-10 renal; 16.4% [9.5 µM] in the experiment with ACHN renal. The growth in the experiment with CAKI-1 renal is 35.1% [9.5 µM]; in the experiment on HL-60(TB) leukemia it was -40.2% [9.5 µM] (active); with CCRF-CEM leukemia it was 6.42% [9.5 µM] (active); in the experiment on MOLT-4 leukemia, 11.8% [9.5 µM]; in the experiment with SR leukemia, -23.3% [9.5 µM] (active); with RPMI-8226 leukemia, -9.01% [9.5 µM] (active). The growth in the experiment with OVCAR-8 ovarian was 13.3% [9.5 µM]; in the experiment on OVCAR-5 ovarian, 42.2% [9.5 µM]; in the experiment on OVCAR-4 ovarian, 46.2% [9.5 µM]; in the experiment on SK-OV-3 ovarian it was 12.4% [9.5 µM]; with IGROV1 ovarian, 13.2% [9.5 µM]; in the experiment with OVCAR-3 ovarian, -23.7% [9.5 µM] (active). In addition, the growth in the experiment on HS 578T breast is 12.9% [9.5 µM].

With `Cc1cc(N(CCCl)CCCl)ccc1C=Nc1ccccc1-c1ccccc1`, the growth in the experiment on SK-MEL-2 melanoma is 115%; with EKVX NSCLC it was 101%; in the experiment on SN12C renal, 54.8%; with UO-31 renal, 59.5%; in the experiment on TK-10 renal, 88.2%; in the experiment with ACHN renal, 34.4%. Moreover, the growth with CAKI-1 renal is 27.6%; in the experiment with HL-60(TB) leukemia it was 48.4%; in the experiment with CCRF-CEM leukemia, 54.2%; with MOLT-4 leukemia it was 41.9%; in the experiment with SR leukemia it was 30.6%; with RPMI-8226 leukemia, 86.7%. Further, the growth was 43.1% in the experiment on OVCAR-5 ovarian; 99.5% in the experiment on OVCAR-4 ovarian; 98.6% with SK-OV-3 ovarian; 47.8% in the experiment with IGROV1 ovarian; 88.3% with OVCAR-3 ovarian; 104% in the experiment on HS 578T breast.

Turning to `COc1ccc(/C=C\c2cc(OC)c(OC)c(OC)c2)cc1OCC(=O)Nc1nc2ccc(F)cc2s1`, the growth is 68.8% in the experiment on SK-MEL-2 melanoma; 57.7% with EKVX NSCLC; 42.4% with SN12C renal; 0.455% (active) with UO-31 renal; 17.5% in the experiment on TK-10 renal; 25% in the experiment with ACHN renal. Moreover, the growth is 16.9% in the experiment on CAKI-1 renal; 33.7% in the experiment on HL-60(TB) leukemia; 40.4% in the experiment on CCRF-CEM leukemia; 12.5% in the experiment with MOLT-4 leukemia; 13.8% in the experiment with SR leukemia; 48.3% with RPMI-8226 leukemia. In addition, the growth in the experiment on OVCAR-8 ovarian is 29.2%; in the experiment on OVCAR-5 ovarian, 92.4%; in the experiment on OVCAR-4 ovarian it was 51.1%; with SK-OV-3 ovarian, 61.2%; in the experiment with IGROV1 ovarian it was 17%; in the experiment on OVCAR-3 ovarian, 48.2%. Besides, the growth with HS 578T breast was 33.8%.

With `Cn1cc(C=O)c2nccnc21`, the growth was 123% with SK-MEL-2 melanoma; 96.9% in the experiment with EKVX NSCLC; 104% with SN12C renal; 106% in the experiment with UO-31 renal; 94.8% in the experiment with TK-10 renal; 109% with ACHN renal. In addition, the growth in the experiment with CAKI-1 renal was 91.4%; with HL-60(TB) leukemia it was 107%; in the experiment on CCRF-CEM leukemia, 102%; in the experiment on MOLT-4 leukemia, 101%; in the experiment on SR leukemia, 105%; with RPMI-8226 leukemia, 103%. Also, the growth in the experiment with OVCAR-8 ovarian was 104%; in the experiment on OVCAR-5 ovarian it was 120%; with SK-OV-3 ovarian it was 101%; in the experiment on IGROV1 ovarian it was 122%; in the experiment with OVCAR-3 ovarian, 125%; with HS 578T breast, 100%.

As to `CC(=O)O[C@H]1CC[C@H]2[C@@H]3CC=C4c5nc(-c6ccccc6)sc5CC[C@]4(C)[C@H]3CC[C@]12C`, the growth in the experiment on SK-MEL-2 melanoma was 82%; with EKVX NSCLC it was 79.6%; with SN12C renal, 85.5%; with UO-31 renal, 78.2%; with TK-10 renal, 92.4%; in the experiment with ACHN renal, 91.8%. Moreover, the growth in the experiment on CAKI-1 renal is 67.5%; in the experiment with HL-60(TB) leukemia, 82.1%; with CCRF-CEM leukemia it was 28.4%; in the experiment with MOLT-4 leukemia, 46.1%; in the experiment on SR leukemia it was 8.39% (active); in the experiment on RPMI-8226 leukemia it was -37.3% (active). The growth in the experiment on OVCAR-8 ovarian is 77.9%; in the experiment with OVCAR-5 ovarian, 75.9%; in the experiment on OVCAR-4 ovarian it was 87.2%; in the experiment with SK-OV-3 ovarian, 94.5%; with OVCAR-3 ovarian it was 92.9%; in the experiment with HS 578T breast it was 64.2%.

Take `O=C1NC(=O)C(=Cc2cccn2CCCCCn2c3ccccc3c(=O)c3ccccc32)C(=O)N1`: the growth in the experiment with SK-MEL-2 melanoma was 107%; in the experiment with EKVX NSCLC, 105%; in the experiment with SN12C renal, 106%; with UO-31 renal, 79.4%; in the experiment with TK-10 renal, 101%; with ACHN renal, 105%. The growth in the experiment on CAKI-1 renal was 103%; with HL-60(TB) leukemia, 92.2%; in the experiment with CCRF-CEM leukemia, 100%; in the experiment with MOLT-4 leukemia, 93.3%; in the experiment with SR leukemia, 86.7%; in the experiment with RPMI-8226 leukemia, 92%. The growth is 102% with OVCAR-8 ovarian; 101% in the experiment on OVCAR-5 ovarian; 99.8% in the experiment on OVCAR-4 ovarian; 108% in the experiment with SK-OV-3 ovarian; 99.4% with IGROV1 ovarian; 105% in the experiment with OVCAR-3 ovarian. The growth with HS 578T breast is 106%.

`COC(=O)[C@@H](C)C[C@H](Cc1ccccc1)NC(=O)c1nc([C@@H](C[C@H](C(C)C)N(C)C(=O)[C@@H](NC(=O)[C@H]2CC(=O)CCN2C)C(C)C)OC(C)=O)sc1C(C)C`: the growth with SK-MEL-2 melanoma was 5.7% (active); in the experiment on EKVX NSCLC, 30%; in the experiment on SN12C renal, 17.5%; in the experiment on UO-31 renal, 29.6%; in the experiment with TK-10 renal, 46.5%; with ACHN renal, 21.9%. The growth is 34.6% in the experiment on CAKI-1 renal; -36.7% (active) with HL-60(TB) leukemia; 9.87% (active) in the experiment on CCRF-CEM leukemia; 15% in the experiment on MOLT-4 leukemia; 10.9% with SR leukemia; -3.35% (active) in the experiment on RPMI-8226 leukemia. The growth in the experiment on OVCAR-8 ovarian is 8.46% (active); with OVCAR-5 ovarian, 35.5%; in the experiment with OVCAR-4 ovarian, 45.8%; in the experiment with SK-OV-3 ovarian, 29.1%; in the experiment with IGROV1 ovarian it was 14.4%; in the experiment with OVCAR-3 ovarian it was -15.6% (active). Also, the growth in the experiment with HS 578T breast was 9.66% (active).
